For 40 compounds, activity results are on record in PubChem BioAssay.

SMILES strings stand for the structures.

Tumor necrosis factor receptor superfamily member 10B (Homo sapiens), sequence (O14763 whole entry, looked up): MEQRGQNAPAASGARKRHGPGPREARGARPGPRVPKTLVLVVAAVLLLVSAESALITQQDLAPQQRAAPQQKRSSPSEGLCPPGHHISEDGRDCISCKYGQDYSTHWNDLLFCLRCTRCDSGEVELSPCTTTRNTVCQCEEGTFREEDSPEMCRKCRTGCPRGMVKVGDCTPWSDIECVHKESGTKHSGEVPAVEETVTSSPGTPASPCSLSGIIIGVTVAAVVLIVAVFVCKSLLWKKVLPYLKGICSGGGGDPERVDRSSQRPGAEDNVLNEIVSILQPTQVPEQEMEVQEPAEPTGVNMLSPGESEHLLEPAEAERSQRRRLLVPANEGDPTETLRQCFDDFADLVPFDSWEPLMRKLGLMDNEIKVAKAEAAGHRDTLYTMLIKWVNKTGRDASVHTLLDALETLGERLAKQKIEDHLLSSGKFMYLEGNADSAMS

One test concerns the target Tumor necrosis factor receptor superfamily member 10B (Homo sapiens) (UniProt O14763). Briefly: viability loss of caspase-8 NB7 cells with TRAIL – with/without TRAIL, luminescence panel, confirmation (AID 651596). The note with it: NB7 neuroblastoma + caspase-8, TRAIL sensitization, NB7 Caspase-8, with TRAIL, mean of runs, at 10 µM, stronger effect = higher value.
Consider `Cc1cccc(NC(=O)c2ccc3c(Cl)c4c(nc3c2)CCCC4)n1`, for which the activity is 77.1%.
The same measure, in the same setting: under `COc1ccc(-c2cn3ccccc3n2)cc1[N+](=O)[O-]` stands 50.9%; under `CCc1ccc(C2=NNC(=Nc3cccc(S(=O)(=O)N(C)C)c3)SC2)cc1`, 76.8%.
The same measure, in the same setting: under `Cc1nc2cc(NC(=O)c3ccc(Br)s3)ccc2s1` stands 71.4%; under `O=C(c1ccccc1)n1c(=S)nc2ccccn21`, 86.2%; under `CCS(=O)(=O)c1ncc(Cl)c(C(=O)Nc2ccc(C)cc2)n1`, 78.6%.
Same read-out and setting: as for `COc1ccc(C(=O)c2no[n+]([O-])c2C(=O)c2ccc(OC)cc2)cc1`, the figure is 98.3%; as for `CCOc1cc(/C=N/N=C(/N)c2nonc2N)cc(Br)c1OCc1ccc(Cl)cc1`, 30.7%.
On to `Cc1ccc(-c2cnc3cc(C)nn3c2)cc1`, for which the activity was 73.9%.
On the same count and under the same terms, as for `CNc1nc(N/N=C/c2cc([N+](=O)[O-])ccc2F)nc(Nc2ccccc2)n1`, the figure is 71.5%.
Same read-out and setting: under `COC(=O)c1ccc2nc(NC(=O)C(C)(C)C)sc2c1` stands 93.2%.
For `CCC(C)c1ccc(O)c(/C=N/O)c1` (stereo not given), the activity is 38%.
Same read-out and setting: under `COc1ccc(/C=N/Nc2cc(C)nc3ccc(Br)cc23)cc1` stands 61%; under `O=C(Nc1nc2ccccc2[nH]1)c1ccc([N+](=O)[O-])cc1`, 53.4%.
For the compound `CCc1sc(C(=O)N2CCc3ccccc32)cc1C`, the activity is 46.1%.
The same measure, in the same setting: under `Brc1ccc(-c2nnc3sc(CN4CCC5(CC4)OCCO5)cn23)cc1` stands 68.3%; under `O=C(Nc1ccc2nc3n(c(=O)c2c1)CCCCC3)c1c(F)ccc([N+](=O)[O-])c1F`, 72.9%.
The same measure, in the same setting: as for `CCOc1ccc(-c2ccc(SCC(=O)NCC3CCCO3)nn2)cc1` (stereo not given), the figure is 41.8%.
On the same count and under the same terms, as for `Cn1cc(S(=O)(=O)CC(=O)N2CCCc3ccccc32)c2ccccc21`, the figure is 1.93%.
For the compound `CCc1ccc(C2=NN(C(=O)OC)C(O)(C(F)(F)F)C2)cc1` (stereo not given), the activity is 45.8%.
Take `Nc1nc(Nc2ccc(Cl)cc2)nc2ccccc12`: the activity was found to be 84.4%.
Still for that read-out and setting: under `CCCCCCCCOC(=O)c1cc([N+](=O)[O-])c(Sc2ncnc3nc[nH]c23)c([N+](=O)[O-])c1` stands 64.1%.
`Cc1nc2c(-c3ccc(F)cc3)cnn2c(N)c1-c1ccc(F)cc1`: the activity worked out at 66.2%.
Take `Oc1ccccc1-c1cc(-c2ccccc2)no1`: the activity is 46.3%.
The same measure, in the same setting: under `Clc1ccc(CSc2nc3ccncc3[nH]2)cc1` stands 96.8%; under `CCOC(=O)c1sc2nc3c(SCC(=O)O)cc(C(=O)c4ccccc4O)cn3c(=O)c2c1C`, 49.1%.
In the case of `Cn1c(-c2ccc(Br)o2)nc2ccccc21`, the activity was 57.9%.
Still for that read-out and setting: as for `O=C(CCl)Nc1c(C(=O)Nc2ccc3c(c2)OCCO3)oc2ccccc12`, the figure is 93.3%; as for `Cc1ccc(C(=O)Nc2ccc3ncccc3c2)cc1`, 93.4%.
On the same count and under the same terms, as for `O=C(Nc1nc2ccccc2[nH]1)c1ccc(Cl)cc1`, the figure is 94.4%; as for `CC(C)(C)OC(=O)NCc1ccc(NC(=O)c2nc[nH]c2C(=O)NCCCNC(=O)c2[nH]cnc2C(=O)Nc2ccc(CNC(=O)OC(C)(C)C)cc2)cc1`, 87.7%; as for `O=C1c2ccccc2NC(c2ccc3c(c2)OCCO3)N1c1ccc2c(c1)OCCO2` (stereo not given), 44.2%.
The same measure, in the same setting: as for `C#CCSc1nnc(-c2ccc(C)cc2)o1`, the figure is 97.6%.
Turning to `CNC[C@H](Cc1ccccc1)NC[C@@H](Cc1cccc2ccccc12)NCCc1ccc(C)cc1`, the activity was 95.4%.
`Cc1ccc(C2=NN(C(=O)CCl)C(c3cccs3)C2)o1` (stereo not given): the activity was 99.6%.
Regarding `CC(=O)n1cc(N(C(=O)CCl)c2ccccc2)c2ccccc21`, the activity stood at 99.6%.
Consider `CCc1ccc([C@H]2[C@@H]3C(=O)C[C@@H]4C(=O)N(c5ccccc5)C(=O)[C@@H]4[C@@H]3CN2S(=O)(=O)c2ccc(C)cc2)cc1`, for which the activity was -4.35%.
As to `O=C(CNC(=O)c1ccccc1F)N/N=C/c1cc(Br)ccc1OC(=O)/C=C/c1ccco1`, the activity amounted to 3.4%.
With `O=C(CCN1C(=O)NC2(CCCC2)C1=O)Nc1ccc(-c2nc3ccccc3s2)cc1`, the activity amounted to 52.2%.
On the same count and under the same terms, under `O=C(Nc1nc2cc3c(cc2s1)OCO3)c1ccco1` stands 79.5%.

Test system in the next test: not listed separately
Described as above. The note with it: NB7 neuroblastoma + caspase-8, without TRAIL, NB7 Caspase-8, without TRAIL, mean of runs, at 10 µM.
Consider `Cc1cccc(NC(=O)c2ccc3c(Cl)c4c(nc3c2)CCCC4)n1`, for which the activity was found to be 80%.
Still for that read-out and setting: under `COc1ccc(-c2cn3ccccc3n2)cc1[N+](=O)[O-]` stands 53%.
Still for that read-out and setting: as for `CCc1ccc(C2=NNC(=Nc3cccc(S(=O)(=O)N(C)C)c3)SC2)cc1`, the figure is 75%; as for `Cc1nc2cc(NC(=O)c3ccc(Br)s3)ccc2s1`, 63.1%; as for `O=C(c1ccccc1)n1c(=S)nc2ccccn21`, 85.5%.
Same read-out and setting: as for `CCS(=O)(=O)c1ncc(Cl)c(C(=O)Nc2ccc(C)cc2)n1`, the figure is 86.8%; as for `COc1ccc(C(=O)c2no[n+]([O-])c2C(=O)c2ccc(OC)cc2)cc1`, 99%.
Turning to `CCOc1cc(/C=N/N=C(/N)c2nonc2N)cc(Br)c1OCc1ccc(Cl)cc1`, the activity was 37.3%.
Same read-out and setting: as for `Cc1ccc(-c2cnc3cc(C)nn3c2)cc1`, the figure is 66.8%; as for `CNc1nc(N/N=C/c2cc([N+](=O)[O-])ccc2F)nc(Nc2ccccc2)n1`, 86.5%; as for `COC(=O)c1ccc2nc(NC(=O)C(C)(C)C)sc2c1`, 91.2%.
On the same count and under the same terms, as for `CCC(C)c1ccc(O)c(/C=N/O)c1` (stereo not given), the figure is 56.6%.
Still for that read-out and setting: under `COc1ccc(/C=N/Nc2cc(C)nc3ccc(Br)cc23)cc1` stands 78%; under `O=C(Nc1nc2ccccc2[nH]1)c1ccc([N+](=O)[O-])cc1`, 35%; under `CCc1sc(C(=O)N2CCc3ccccc32)cc1C`, 44.7%.
With `Brc1ccc(-c2nnc3sc(CN4CCC5(CC4)OCCO5)cn23)cc1`, the activity amounted to 61.4%.
Still for that read-out and setting: as for `O=C(Nc1ccc2nc3n(c(=O)c2c1)CCCCC3)c1c(F)ccc([N+](=O)[O-])c1F`, the figure is 52.3%; as for `CCOc1ccc(-c2ccc(SCC(=O)NCC3CCCO3)nn2)cc1` (stereo not given), 32.7%; as for `Cn1cc(S(=O)(=O)CC(=O)N2CCCc3ccccc32)c2ccccc21`, -0.4%.
Regarding `CCc1ccc(C2=NN(C(=O)OC)C(O)(C(F)(F)F)C2)cc1` (stereo not given), the activity was 59%.
The same measure, in the same setting: under `Nc1nc(Nc2ccc(Cl)cc2)nc2ccccc12` stands 83.5%.
Still for that read-out and setting: under `CCCCCCCCOC(=O)c1cc([N+](=O)[O-])c(Sc2ncnc3nc[nH]c23)c([N+](=O)[O-])c1` stands 62%; under `Cc1nc2c(-c3ccc(F)cc3)cnn2c(N)c1-c1ccc(F)cc1`, 57%; under `Oc1ccccc1-c1cc(-c2ccccc2)no1`, 37.7%.
Same read-out and setting: under `Clc1ccc(CSc2nc3ccncc3[nH]2)cc1` stands 96.1%.
In the case of `CCOC(=O)c1sc2nc3c(SCC(=O)O)cc(C(=O)c4ccccc4O)cn3c(=O)c2c1C`, the activity was 42.5%.
On the same count and under the same terms, under `Cn1c(-c2ccc(Br)o2)nc2ccccc21` stands 61.8%; under `O=C(CCl)Nc1c(C(=O)Nc2ccc3c(c2)OCCO3)oc2ccccc12`, 90.3%.
Turning to `Cc1ccc(C(=O)Nc2ccc3ncccc3c2)cc1`, the activity stood at 92.9%.
Still for that read-out and setting: under `O=C(Nc1nc2ccccc2[nH]1)c1ccc(Cl)cc1` stands 94.1%; under `CC(C)(C)OC(=O)NCc1ccc(NC(=O)c2nc[nH]c2C(=O)NCCCNC(=O)c2[nH]cnc2C(=O)Nc2ccc(CNC(=O)OC(C)(C)C)cc2)cc1`, 69.1%.
Same read-out and setting: as for `O=C1c2ccccc2NC(c2ccc3c(c2)OCCO3)N1c1ccc2c(c1)OCCO2` (stereo not given), the figure is 51.8%; as for `C#CCSc1nnc(-c2ccc(C)cc2)o1`, 93.2%; as for `CNC[C@H](Cc1ccccc1)NC[C@@H](Cc1cccc2ccccc12)NCCc1ccc(C)cc1`, 99.1%.
As for `Cc1ccc(C2=NN(C(=O)CCl)C(c3cccs3)C2)o1` (stereo not given), the activity was 99.1%.
The same measure, in the same setting: under `CC(=O)n1cc(N(C(=O)CCl)c2ccccc2)c2ccccc21` stands 99.8%.
In the case of `CCc1ccc([C@H]2[C@@H]3C(=O)C[C@@H]4C(=O)N(c5ccccc5)C(=O)[C@@H]4[C@@H]3CN2S(=O)(=O)c2ccc(C)cc2)cc1`, the activity is -7.2%.
Regarding `O=C(CNC(=O)c1ccccc1F)N/N=C/c1cc(Br)ccc1OC(=O)/C=C/c1ccco1`, the activity came to 20.8%.
The same measure, in the same setting: as for `O=C(CCN1C(=O)NC2(CCCC2)C1=O)Nc1ccc(-c2nc3ccccc3s2)cc1`, the figure is 44.5%; as for `O=C(Nc1nc2cc3c(cc2s1)OCO3)c1ccco1`, 93.1%.
